Nine molecules from PubChem BioAssay (Tox21) can be followed below.

Experiment [1] can be described thus: A CellTox Green Cytotoxicity Assay to monitor cytotoxicity in HEK293 cells - 16 hour (AID 1224888). Note: nearly all actives have a fitted effect of over 35% in size. A digest of the protocol:
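Seeding of HEK293 cells together with cytotoxicity dye preceded a 5 h incubation at 37 C/5% CO2. Test compounds in DMSO were then added and fluorescence monitored across 40 h.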

Experiment [2] can be described thus: qHTS RealTime-Glo MT Cell Viability Assay in HepG2 cells - 0 hour (AID 1224889). Note: nearly all actives have a fitted effect of over 50% in size. A digest of the protocol: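 Real-time, nonlytic viability: 600 HepG2 cells/well mixed with NanoLuc enzyme plus prosubstrate; 5 h settle, compound (DMSO) added by pintool; luminescence monitored over 40 h at 37 C.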
For orientation: qHTS replaces the single test concentration by a dilution series.

Experiment [3] can be described thus: A CellTox Green Cytotoxicity Assay to monitor cytotoxicity in HepG2 cells - 8 hour (AID 1224890). Note: nearly all actives have a fitted effect of over 45% in size. In short, it runs like this: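 Nonlytic assay: viable cells exclude the dye, so fluorescence scales with cell death. HepG2 at 600 cells/well, compounds added after 5 h, signal read across 40 h.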
Experiment [4] is described as follows: qHTS assay to identify small molecule antagonists of the estrogen receptor alpha (ER-alpha) signaling pathway using the BG1 cell line in the presence of 0.1 nM 17-beta-estradiol - cell viability counter screen (AID 1259241). Note: nearly all actives have a fitted effect of over 40% in size. In short, it runs like this: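 Following 5 days in phenol red-free medium with charcoal-stripped serum, VM7Luc4E2 cells received test compounds alongside 0.1 nM 17beta-estradiol (final) at 37C for 22 hr. Live cells were then quantified via protease-substrate fluorescence.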

Experiment [5] is described as follows: qHTS assay to identify small molecule antagonists of the androgen receptor (AR) signaling pathway using the MDA cell line in the presence of 0.5 nM R1881 - cell viability counter screen (AID 1259242). Note: nearly all actives have a fitted effect of over 45% in size. In short, it runs like this: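 R1881 at 0.5 nM final stimulated MDA-kb2 cells during 16 hr compound treatment at 37C. Cytotoxicity read: CellTiter-Fluor fluorescence after 30 min.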

Experiment [6] in a line: qHTS assay to identify small molecule HDAC inhibitors - cell viability counter screen (AID 1259365). Note: series mostly up to about 92 µM; nearly all actives have a fitted effect of over 50% in size. A digest of the protocol:
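HCT-116 wild-type, overnight attachment; 2hr drug exposure, 37C; CellTiter-Glo luminescent ATP readout after 30min RT.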

A short description of experiment [7]: qHTS assay to identify small molecule agonists of the sonic hedgehog signaling (Shh) pathway - cell viability counter screen (AID 1259366). Note: nearly all actives have a fitted effect of over 50% in size. A digest of the protocol:
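Compounds in DMSO were pin-transferred onto 3T3 Gli1-Luc cells that had settled 4hr; plates then stood 24hr at 37C and 5% CO2. One hour before the end, CellTiter-Fluor was added and fluorescence recorded.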

Experiment [8] in a line: qHTS assay to identify small molecule antagonists of the sonic hedgehog signaling (Shh) pathway - cell viability counter screen (AID 1259367). Note: nearly all actives have a fitted effect of over 55% in size. A digest of the protocol:
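Cells: 3T3 Gli1-Luc, 2,000/well, 4 hr pre-incubation. Compounds in DMSO, then conditioned medium. Incubation 24 hr, 37C, 5% CO2. CellTiter-Fluor at 23 hr, 1 hr, fluorescence.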

Experiment [9] is described as follows: qHTS assay to identify small molecule agonists of the sonic hedgehog signaling (Shh) pathway (AID 1259368; calls by dose curve;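 note: NIH/3T3-derived 3T3Gli1-Luc cells carrying a stable Gli1-driven firefly luciferase reporter; series mostly up to about 92 µM; nearly all actives have a fitted effect of over 15% in size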). In short, it runs like this:
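Mouse fibroblast (NIH/3T3) reporter cells with stably integrated Gli1-Luc were treated 24 hr with compound; firefly luciferase luminescence served as the read-out.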

Experiment [10] in a line: qHTS assay to identify small molecule antagonists of the sonic hedgehog signaling (Shh) pathway (AID 1259369; calls by dose curve; note: nearly all actives have a fitted effect of over 45% in size). A digest of the protocol:
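Conditioned medium drives Shh signalling in 3T3Gli1-Luc cells; compounds in DMSO co-applied, 24hr at 37 C, then luciferase luminescence.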

The nature of experiment [11]: qHTS assay to identify small molecule agonists of the androgen receptor (AR) signaling pathway in the presence of an antagonist - cell viability counter screen (AID 1259379).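 Note: MDA-kb2 human breast cancer cells carrying an MMTV luciferase reporter; series mostly up to about 92 µM; nearly all actives have a fitted effect of over 25% in size.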 A digest of the protocol: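 A CellTiter-Fluor read-out measured viability of MDA-kb2 reporter cells (MMTV promoter with AR and GR response elements). Treatment: nilutamide 3.0uM final with compounds at 15 concentrations, 16 hr, 37C, 0% CO2.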

A short description of experiment [12]: qHTS assay to identify small molecule agonists of the estrogen receptor beta (ER-beta) signaling pathway - cell viability counter screen (AID 1259380). Note: nearly all actives have a fitted effect of over 30% in size. In short, it runs like this: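 Cells used were ER-beta-UAS-bla HEK293T in medium with 2% charcoal-stripped FBS. They were treated for 16 hr at 37C. Viability came from CellTiter-Glo luminescence.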
The target in experiment [13] is Estrogen receptor (Homo sapiens) (UniProt P03372). The experiment is described as follows: qHTS assay to identify small molecule antagonists of the estrogen receptor alpha (ER-alpha) signaling pathway using the BG1 cell line in the presence of 0.1 nM 17-beta-estradiol (AID 1259244). Note: nearly all actives have a fitted effect of over 50% in size. In short, it runs like this: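 VM7Luc4E2; 4xERE-luciferase; 0.1 nM E2 final; 22 h co-incubation, 37C; ONE-Glo luminescence after 30 min at room temperature.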
Sequence of Estrogen receptor (Homo sapiens) (P03372 whole entry, looked up): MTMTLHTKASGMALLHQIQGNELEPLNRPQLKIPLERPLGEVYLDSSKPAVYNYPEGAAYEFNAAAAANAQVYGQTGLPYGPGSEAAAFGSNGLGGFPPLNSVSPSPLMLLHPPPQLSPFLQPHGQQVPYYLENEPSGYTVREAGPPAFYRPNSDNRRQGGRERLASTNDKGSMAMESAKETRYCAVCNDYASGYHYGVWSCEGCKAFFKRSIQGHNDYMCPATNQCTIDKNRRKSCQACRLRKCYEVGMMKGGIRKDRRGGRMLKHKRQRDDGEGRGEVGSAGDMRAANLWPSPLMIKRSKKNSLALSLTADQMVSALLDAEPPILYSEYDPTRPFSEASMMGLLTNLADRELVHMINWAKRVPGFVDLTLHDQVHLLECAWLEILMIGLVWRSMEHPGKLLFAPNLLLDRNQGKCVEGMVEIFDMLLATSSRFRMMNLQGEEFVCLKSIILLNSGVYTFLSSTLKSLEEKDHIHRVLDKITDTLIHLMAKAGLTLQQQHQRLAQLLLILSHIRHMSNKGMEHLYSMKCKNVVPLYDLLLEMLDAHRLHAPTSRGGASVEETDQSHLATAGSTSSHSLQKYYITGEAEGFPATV

Experiment [14] is described as follows: qHTS assay to identify small molecule HDAC inhibitors (AID 1259364).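 Note: wild-type HCT-116 cells with endogenous class I/II HDAC activity; top concentration of the series differs between compounds; nearly all actives have a fitted effect of over 45% in size.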 In short, it runs like this: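 Relative class I and II HDAC activity is taken from the luminogenic signal in HCT-116 cells, with compound exposure 2 hr and reagent development 30 min at room temperature.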
For experiment [15], the target named is Estrogen receptor beta (Homo sapiens) (UniProt Q92731). The experiment is described as follows: qHTS assay to identify small molecule agonists of the estrogen receptor beta (ER-beta) signaling pathway (AID 1259377; active = well fitted activation curve with a large enough effect in the signal ratio in the repeat runs, not every such curve was filed as active; the % refers to the signal ratio). In short, it runs like this:
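qHTS in ER-beta-UAS-bla HEK293T cells: 6 hr settling, then 16 hr compound at 37C, then LiveBLAzer substrate 2 h at RT before fluorescence reading.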

A short description of experiment [16]: qHTS RealTime-Glo MT Cell Viability Assay in HEK293 cells - 24 hour (AID 1224886). In short, it runs like this: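 Cells + reagent dispensed (600 cells/well, HEK293) → 5 h at 37 C/5% CO2 → 23 nL compound in DMSO pinned → 40 h at 37 C → luminescence read at 0, 8, 16, 24, 32, 40 h.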
Experiment [17] in a line: qHTS RealTime-Glo MT Cell Viability Assay in HEK293 cells - 8 hour (AID 1224887). In short, it runs like this: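 Tox21 screen in HEK293 using RealTime-Glo MT chemistry, with cells and reagent co-dispensed. Luminescence proportional to viable cell number was captured at intervals during 40 h compound exposure at 37 C.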
Experiment [18] has as its target Androgen receptor (Homo sapiens) (UniProt P10275). As to the kind of experiment: qHTS assay to identify small molecule antagonists of the androgen receptor (AR) signaling pathway using the MDA cell line in the presence of 0.5 nM R1881 (AID 1259243). Note: nearly all actives have a fitted effect of over 50% in size. Note: potency is the fitted concentration of half-maximal effect. A digest of the protocol: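 We exposed MDA-kb2 cells to compounds under 0.5 nM R1881 stimulation for 16 hr at 37C and quantified MMTV-driven luciferase by luminescence.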

Experiment [19] can be described thus: qHTS assay to identify small molecule phospholipidosis (PLD) inducers (AID 1259344; active = well fitted curve in the direction sought with a large enough effect; an effect the other way counts as inactive or inconclusive). A digest of the protocol:
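Phospholipidosis is scored by imaging LipidTOX-stained pits in HepG2 cells exposed to compound for 24 h at 37 C; pit counts and integrated intensities per well and per cell serve as outputs.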

Experiment [20] addresses Estrogen receptor beta (Homo sapiens) (UniProt Q92731). The experiment is described as follows: qHTS assay to identify small molecule antagonists of the estrogen receptor beta (ER-beta) signaling pathway (AID 1259378; active = well fitted inhibition curve with a large enough effect in the signal ratio in the repeat runs, not every such curve was filed as active; the % refers to the signal ratio). A digest of the protocol: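 Antagonist mode: compounds added to beta-lactamase reporter HEK293T ER-beta-UAS cells stimulated with E2 (1nM final), 16 hr at 37C. LiveBLAzer B/G FRET substrate, 2 hours room temperature, fluorescence read-out.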

Values without a mark were called inactive. Results filed as inconclusive are left out. The source made the active and inactive calls. Unless noted, calls come from the whole dose curve; as a rule, active = well fitted curve in the direction sought with a large enough effect in the repeat runs; inconclusive = weak or mixed curves; inactive = no such curve, though single readings can be large; an effect the other way counts as inactive or inconclusive.
% is set by controls: 0 for no effect and ±100 for the full control effect.

Sequence of Androgen receptor (Homo sapiens) (P10275 whole entry, looked up): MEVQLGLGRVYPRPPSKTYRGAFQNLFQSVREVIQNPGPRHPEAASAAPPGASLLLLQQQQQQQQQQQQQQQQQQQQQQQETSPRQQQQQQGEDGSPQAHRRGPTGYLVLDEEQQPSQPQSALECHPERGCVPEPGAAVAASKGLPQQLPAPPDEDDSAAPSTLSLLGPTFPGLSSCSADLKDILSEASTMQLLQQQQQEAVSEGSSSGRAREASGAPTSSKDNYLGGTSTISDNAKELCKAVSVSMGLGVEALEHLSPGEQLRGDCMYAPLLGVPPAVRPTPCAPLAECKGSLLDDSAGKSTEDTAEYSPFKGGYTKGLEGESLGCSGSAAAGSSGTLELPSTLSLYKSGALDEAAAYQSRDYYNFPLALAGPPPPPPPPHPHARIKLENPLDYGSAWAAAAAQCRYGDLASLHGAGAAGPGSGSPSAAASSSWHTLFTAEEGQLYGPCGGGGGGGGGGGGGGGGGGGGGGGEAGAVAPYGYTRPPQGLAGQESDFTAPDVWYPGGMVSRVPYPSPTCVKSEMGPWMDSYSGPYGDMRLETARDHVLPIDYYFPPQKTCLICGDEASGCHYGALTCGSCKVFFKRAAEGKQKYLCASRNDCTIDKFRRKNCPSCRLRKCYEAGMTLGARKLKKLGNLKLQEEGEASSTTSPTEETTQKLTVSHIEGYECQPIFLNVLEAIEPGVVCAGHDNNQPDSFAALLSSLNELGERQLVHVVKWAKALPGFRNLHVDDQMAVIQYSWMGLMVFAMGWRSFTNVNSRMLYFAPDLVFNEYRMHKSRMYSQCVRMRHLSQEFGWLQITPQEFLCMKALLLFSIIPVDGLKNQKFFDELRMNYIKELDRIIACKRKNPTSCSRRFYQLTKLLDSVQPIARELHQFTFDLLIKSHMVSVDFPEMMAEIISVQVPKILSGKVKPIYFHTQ
Sequence of Estrogen receptor beta (Homo sapiens) (Q92731 whole entry, looked up): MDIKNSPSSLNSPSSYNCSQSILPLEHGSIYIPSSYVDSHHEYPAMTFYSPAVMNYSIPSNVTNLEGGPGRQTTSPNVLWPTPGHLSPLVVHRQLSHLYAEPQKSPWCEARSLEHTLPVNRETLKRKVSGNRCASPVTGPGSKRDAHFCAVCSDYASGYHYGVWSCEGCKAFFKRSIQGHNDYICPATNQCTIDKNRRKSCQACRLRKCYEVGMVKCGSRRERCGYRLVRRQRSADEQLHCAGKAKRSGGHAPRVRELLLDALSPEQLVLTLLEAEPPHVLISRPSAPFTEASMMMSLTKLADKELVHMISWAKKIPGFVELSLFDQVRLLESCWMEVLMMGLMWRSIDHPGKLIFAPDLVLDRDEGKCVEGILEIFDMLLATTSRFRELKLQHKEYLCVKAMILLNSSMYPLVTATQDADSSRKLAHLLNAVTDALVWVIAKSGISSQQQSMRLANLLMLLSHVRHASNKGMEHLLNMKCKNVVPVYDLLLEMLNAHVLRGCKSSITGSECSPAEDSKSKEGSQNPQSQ

Consider `CCCCCCCCCCCCCBr`, for which the Potency result in experiment [1], in experiment [2], in experiment [3] and in [10] was “inactive” each time. The outcome in [4], in experiment [5], in [6], in experiment [7], in [8] and in [9] was inactive. Further, the result in [11] and in experiment [12] was inactive.

On to `[O]=[Mo](=[O])=[O]`, for which the activity change in experiment [1] is -32.5% [at 15.8 µM, hits give high values]; in [9] it was -1.33% [at 18.9 µM]. Besides, the activity change, negative = cytotoxicity in experiment [2] is 1.95% [at 15.8 µM]; in [4], 0.14% [at 19 µM]; in [6], 3.01% [at 19 µM]; in [11] it was 2.34% [at 19 µM]; in experiment [12], 3.4% [at 19 µM]. Moreover, the cytotoxicity increase in [3] was -8.17% [at 15.8 µM]. For the same molecule, the viability change, negative = cytotoxic in experiment [5] was 3.82% [at 19 µM]; in experiment [7], 1.33% [at 19 µM]; in experiment [8], 0.3% [at 19 µM]. Moreover, the activity change, negative = inhibition in [13] is 3.96% [at 19 µM]; in experiment [14], 3.49% [at 19 µM]; in [10] it was -0.431% [at 19 µM]. Also, the activation in experiment [15] is -1.75% [at 19 µM].

In the case of `CCOC(CN1CCN(CC(C)C(=O)c2ccccc2)CC1)c1ccccc1` (centres undefined), the activity change is -4.55% [at 15.8 µM, hits give high values] in experiment [1] and 0.16% [at 18.9 µM] in experiment [9]. For the same molecule, the activity change, negative = cytotoxicity in experiment [2] was 0.232% [at 15.8 µM]; in experiment [4], -7.75% [at 19 µM]; in experiment [11] it was -6.08% [at 19 µM]; in experiment [12] it was -10.4% [at 19 µM]. In addition, in experiment [3], the cytotoxicity increase was -9.59% [at 15.8 µM]. In addition, the figures for the viability change, negative = cytotoxic in [5], in [7] and in experiment [8] were -2.37% [at 19 µM], -6.98% [at 19 µM] and -0.0061% [at 19 µM], respectively. The activity change, negative = inhibition was 1.54% [at 19 µM] in [14] and -3.93% [at 19 µM] in experiment [10].

As for `C=Cc1ccc(C(C)(C)C)cc1`, the Potency entry in [16], in [17], in experiment [1], in experiment [2], in experiment [3] and in experiment [10] was “inactive” each time. The result in [4], in experiment [7], in experiment [8], in experiment [9], in [11] and in experiment [12] was inactive.

Consider `CCC(=O)Oc1ccc2c(c1)CC[C@@H]1[C@@H]2CC[C@@]2(C)[C@H]1C[C@@H](OC(=O)CC)[C@@H]2OC(=O)CC`, for which the Potency entry in [16], in experiment [17], in [1], in experiment [2] and in [14] was “inactive” in each case. Moreover, the result in experiment [4], in experiment [5], in experiment [13], in experiment [7], in experiment [8] and in [9] was inactive. Besides, the outcome in experiment [11] and in experiment [12] was inactive. Also, in experiment [18], the Potency is 8.41 µM (active).

Turning to `CN(C)CC/C=C1/c2ccccc2COc2ccc(CC(=O)O)cc21`, the Potency entry in [1], in [3], in [14] and in experiment [15] was “inactive” each time. Further, the outcome in [4], in experiment [5], in [19], in experiment [6], in experiment [7] and in [9] was inactive. The result in [11] was inactive.

With `Nc1nc(-c2ccccc2)c(Br)c(=O)[nH]1`, the Potency result in experiment [16], in [17], in experiment [1], in [2], in [18] and in [14] was “inactive” in each case. The Potency result in [10] is “inactive”. Further, the outcome in experiment [4], in experiment [5], in experiment [13], in experiment [19], in experiment [6] and in experiment [7] was inactive. The call in experiment [8], in experiment [9], in experiment [11] and in experiment [12] was inactive.

Turning to `CC(C)(C)NC[C@H](O)COc1cccc2c1CCCC2=O`, the Potency entry in [16], in experiment [17], in experiment [2], in [3], in experiment [14] and in experiment [20] was “inactive” each time. Also, the result in [4], in experiment [13], in experiment [19], in [6], in experiment [7] and in [8] was inactive. In addition, the call in [9], in experiment [11] and in experiment [12] was inactive.

As to `CCC(=O)c1c(O)cc(O)cc1O`, the Potency result in experiment [16], in experiment [17], in experiment [2], in experiment [3], in experiment [18] and in experiment [14] was “inactive” in each case. Further, the Potency entry in experiment [10] is “inactive”. Besides, the result in experiment [4], in experiment [5], in experiment [13], in [19], in [6] and in experiment [7] was inactive. Moreover, the result in experiment [8], in experiment [9] and in [11] was inactive.
